Source: PubChem BioAssay (several laboratories)
Shown are actives, neighbours in structure and some others; about 3% of the full set was active somewhere.
DAGLB inh: DAGLB lipase inhibitors, primary screen, biochemical, fluorescence, HTS | Diacylglycerol lipase-beta (Homo sapiens), Q8NCG7 | HEK293T DAGLB membrane lysate, EnzChek fluorogenic substrate | inhibition, % at 5.17 µM | 340,000 tested, 0.059% active | AID 504411, 2011; in the data active = inhibition above about 34%
Target sequence (Q8NCG7 whole entry, looked up): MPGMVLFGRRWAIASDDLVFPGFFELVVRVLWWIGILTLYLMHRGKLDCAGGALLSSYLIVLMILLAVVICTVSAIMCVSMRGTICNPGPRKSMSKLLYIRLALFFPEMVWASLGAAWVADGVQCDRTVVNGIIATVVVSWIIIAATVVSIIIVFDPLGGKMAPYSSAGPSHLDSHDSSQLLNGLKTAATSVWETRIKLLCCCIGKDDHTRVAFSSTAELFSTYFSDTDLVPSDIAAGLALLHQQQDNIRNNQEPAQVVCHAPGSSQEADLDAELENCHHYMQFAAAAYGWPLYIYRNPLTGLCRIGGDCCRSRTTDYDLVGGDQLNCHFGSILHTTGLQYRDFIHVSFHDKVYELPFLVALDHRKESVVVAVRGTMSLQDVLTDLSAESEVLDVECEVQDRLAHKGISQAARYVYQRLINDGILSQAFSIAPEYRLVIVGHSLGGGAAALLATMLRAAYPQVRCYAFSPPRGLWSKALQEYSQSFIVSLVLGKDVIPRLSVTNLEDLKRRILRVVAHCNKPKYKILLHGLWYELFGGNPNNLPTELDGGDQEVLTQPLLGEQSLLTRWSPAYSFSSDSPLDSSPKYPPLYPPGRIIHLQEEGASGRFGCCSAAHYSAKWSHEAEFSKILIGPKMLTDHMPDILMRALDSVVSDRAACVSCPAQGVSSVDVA
PAFAH2 FP inh: PAFAH2 enzyme inhibitors, primary screen, biochemical, fluorescence polarization, human | Platelet-activating factor acetylhydrolase 2, cytoplasmic (Homo sapiens), Q99487 | recombinant PAFAH2, FP-rhodamine activity probe | inhibition, % at 3.39 µM | 340,000 tested, 0.99% active | AID 492956, 2010;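 active = inhibition above the mean over all tested compounds plus 3 SD, cut at about 30% in these data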;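 also: inhibitors block probe labeling of enzyme so polarization drops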
PAFAH1B2 FP inh: PAFAH1B2 enzyme inhibitors, primary screen, biochemical, fluorescence polarization, human. Platelet-activating factor acetylhydrolase IB subunit alpha2 (Homo sapiens), P68402. recombinant PAFAH1B2, FP-rhodamine activity probe. inhibition, % at 3.39 µM. 340,000 tested, 1.2% active. AID 492953, 2010;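 active = inhibition above the mean of all tested compounds plus 3 SD, cut at about 24% in these data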
ATG4B inh: ATG4B protease inhibitors, primary screen, biochemical, fluorescence, uHTS; inhibition, % at 8.33 µM; Cysteine protease ATG4B (Homo sapiens), Q9Y4P1; ATG4B cleavage of LC3-PLA2, NBD-HPC fluorescence, 1 h; 340,000 tested, 0.51% active; in the data active = inhibition above about 40%
PAFAH1B3 inh: PAFAH1B3 enzyme inhibitors, primary screen, biochemical, fluorescence polarization, human; 340,000 tested, 0.28% active; Platelet-activating factor acetylhydrolase IB subunit alpha1 (Homo sapiens), Q15102; inhibition, % at 3.39 µM; recombinant PAFAH1B3, FP-rhodamine probe;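 active = inhibition above the screen-wide average of all tested compounds plus 3 SD, cut at about 25% in these data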
pPAFAH FP inh: pPAFAH enzyme inhibitors, primary screen, biochemical, fluorescence polarization, human; Platelet-activating factor acetylhydrolase (Homo sapiens), Q13093; recombinant pPAFAH, FP-rhodamine probe fluorescence polarization; inhibition, % at 3.39 µM; 330,000 tested, 1.5% active;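 active = inhibition above the mean inhibition across the screen plus 3 SD, cut at about 25% in these data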;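 also: inhibitors block binding of the rhodamine activity-based probe so polarization drops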
ATG4B confirm: ATG4B protease inhibitors, retest, confirmation, biochemical, fluorescence, single concentration; shares compounds with ATG4B inh; ATG4B protease fluorescent substrate cleavage assay; inhibition, % at 8.33 µM; 320 tested, 92% active; in the data active = inhibition above about 39%
PLA2 ctr: PLA2 enzyme inhibition, counter-screen for ATG4B inhibitor project, biochemical, single concentration, uHTS hits | 1,600 tested, 66% active | inhibition, % at 8.33 µM | shares compounds with ATG4B inh | purified PLA2, NBD-C6-HPC fluorescence, 45 min; in the data active = inhibition above about 50%
Hits are given with their value; . = inactive; / = not tested or not shown.

SMILES	DAGLB inh	PAFAH2 FP inh	PAFAH1B2 FP inh	ATG4B inh	PAFAH1B3 inh	pPAFAH FP inh	PLA2 ctr	others
Cc1cc(N/N=C/c2ccccc2Cl)nc(NCc2ccccc2)n1	.	.	.	85	.	.	91
NC(=O)COc1ccc(Nc2nnc(-c3ccc(O)cc3)c3ccccc23)cc1	.	.	.	57	.	.	69
COc1ccc(CNC(=O)CCNC(=O)C2CCN(S(=O)(=O)c3ccc(OC)cc3)CC2)cc1	.	/	/	/	/	/	/
CCOC(=O)[C@H]1[C@H]2COc3cc(OC)ccc3[C@@H]2N2C(=O)c3c(C)cc(C)cc3NC(=O)[C@@]12C	.	.	.	.	.	.	/
O=C(CCCN1C(=O)/C(=C\c2cccs2)SC1=S)Nc1cccc(C(=O)O)c1	.	.	.	.	.	.	/
Cc1oc(-c2ccccc2Cl)nc1CS(=O)(=O)CC(=O)NC1CCCC1	.	.	.	.	.	.	/
Cc1ccc(C(=O)CC(=O)c2cc(Cl)ccc2O)cc1	.	.	.	46.5	.	.	.	ATG4B confirm=71.9
O/N=C/c1cc(Br)ccc1OCc1ccccc1F	.	.	.	.	.	.	/
Cc1ccsc1C(=O)NCCC(c1ccccc1)c1ccccc1	.	.	.	41	.	.	.
Cc1cc(S(=O)(=O)N2CCN(c3c(C)cccc3C)CC2)ccc1F	.	.	.	49.2	.	.	52.1
COc1ccc(C(=O)N2CCOC2CNC(=O)C(=O)NCc2ccccc2)cc1 (stereo not drawn)	.	/	/	/	/	/	/
CCCCCCSc1nnc(-c2cnn(-c3ccccc3)c2-n2cccc2)n1C	.	.	.	44	.	.	58
NC(=O)c1ccc(CSc2nc3ccccc3s2)cc1	.	.	.	51	.	.	59
COc1ccc(S(=O)(=O)O)cc1P(=O)(c1ccccc1)c1ccccc1	.	.	.	.	.	.	/
O=C(/C=C/N1CCOCC1)c1coc2ccccc12	.	.	.	44	.	.	.
Cc1cccc(NC(=O)CSc2nnc(-c3cc(C)n(-c4ccccc4)c3C)o2)c1C	.	.	.	41	.	.	56
O=C(Nc1nc2nc(-c3ccccc3)cc(=O)n2[nH]1)c1ccccc1	.	.	.	.	.	.	/
CC(=O)Nc1ccc(C(=O)N/N=C/c2cc(Br)cc(Br)c2O)cc1	.	.	.	.	.	.	/
O=C(NN1C(=O)/C(=C/C=C/c2ccccc2)SC1=S)c1ccncc1	.	.	.	.	.	.	/
Cc1cc(S(=O)(=O)N2CCN(c3ccccc3C)CC2)ccc1F	.	.	.	45.3	.	.	52.3
Fc1cccc(Cl)c1CSc1nnc(COc2cccc3cccnc23)o1	.	.	.	64	.	.	67
CN(CC(=O)Nc1ccccc1Cl)C(=O)COC(=O)c1cccs1	.	.	.	.	.	.	/
CC(C)c1ccccc1NC(=O)COC(=O)c1c2c(nc3ccccc13)CCN(Cc1ccccc1)C2	.	.	.	46.4	.	.	58.1
Cn1c(=O)c2sccc2n2c(CCCC(=O)NCCc3ccccc3)nnc12	.	.	.	.	.	.	/
O=C(Cc1ccc2c(c1)OCCO2)c1c(O)cc(O)cc1O	.	.	.	.	.	.	/
Cc1ccc(-c2nnc(Nc3ccc(CC(N)=O)cc3)c3ccccc23)cc1	.	.	.	97	.	.	97
Cc1nn(-c2ccccc2)c(Cl)c1/C=N/Nc1ccc(Cl)c(C(=O)O)c1	.	.	.	.	.	.	/
CSCc1c(C(=O)N2CCCc3ccccc32)oc2ccccc12	.	.	.	61	.	.	78
